According to PubChem BioAssay (NCI):
About 83,000 compounds went through this panel and 20% of them were active in at least one assay; those are over-represented in the sample as a whole.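 Step 1: grow cells in 96-well plates. Step 2: add test compound at a single concentration. Step 3: incubate 48 h. Step 4: record percent growth.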 The source made the active and inactive calls. How the source made its calls: active means growth percent below 10; inactive means the rest.

Key:
Assay in all cases: NCI-60 one-dose screen, 48 h (100 = growth as untreated, 0 = no growth, -100 = all killed)
Conditions in all cases: 10 µM unless noted
[1] = test system: T-47D breast
[2] = test system: BT-549 breast
[3] = test system: MDA-MB-435 melanoma
[4] = test system: SW-620 colon
[5] = test system: MCF7 breast
[6] = test system: HCT-116 colon
[7] = test system: HCC-2998 colon
[8] = test system: KM12 colon

Measured: growth

N=c1c(S(=O)(=O)c2ccccc2)cc2c(=O)n3ccccc3nc2n1CC1CCCO1 (stereo not given)
inactive: [1] 104% | [2] 101% | [3] 109% | [4] 96.1% | [5] 106% | [6] 105% | [7] 105% | [8] 108%

C#CCO[C@H]1CC(CC#C)(CC#C)C(=O)[C@@H]2[C@H]1[C@H]1C[C@@H]3[C@@]4(C)CCC[C@@](C)(C(=O)OC)[C@@H]4CC[C@@]23C=C1C(C)C
inactive: [1] 84% | [2] 101% | [3] 100% | [4] 95.9% | [5] 96.1% | [6] 96.1% | [7] 103% | [8] 63.1%

O=C1/C(=C/c2ccc(F)cc2)CN(C(=O)C(Cl)Cl)C/C1=C\c1ccc(F)cc1
active: [1] -22.4% | [2] -80.1% | [3] -93.7% | [4] -73.1% | [5] -60.9% | [6] -92.8% | [7] -89.3% | [8] -66.3%

O=C1c2ccccc2C(=O)c2c1c(C(=O)NCc1ccccc1)c1ccccn21
inactive: [1] 103% | [2] 101% | [3] 103% | [4] 94.2% | [5] 79% | [6] 97.1% | [7] 99.9% | [8] 101%

CCOC(=O)CC1CSC(Nc2ccccc2)=N1 (stereo not given)
inactive: [1] 87.9% | [2] 114% | [3] 105% | [4] 108% | [5] 89.7% | [6] 107% | [7] 102% | [8] 99%

CC/C=C\C[C@H](O)C/C=C1/C(=O)C=C[C@@H]1C/C=C\CCCC(=O)O
active: [6] 8.9%
inactive: [1] 12% | [2] 46.2% | [3] 36.9% | [4] 49.6% | [5] 13.9% | [7] 57.7% | [8] 41.6%

CC(=O)O[C@H]1C[C@@H]2C(C)(C)C(=O)CC[C@@]2(C)c2ccc(C(C)C)cc21
inactive: [1] 102% | [2] 101% | [3] 100% | [4] 104% | [5] 107% | [6] 105% | [7] 107% | [8] 97.7%

COC(=O)C(Cc1ccccc1)NC(=O)c1ccc(NC(=O)c2[nH]c(C)c(Cl)c2Cl)c(OC(C)C)c1 (stereo not given)
inactive: [1] 36.5% | [2] 82.1% | [3] 100% | [4] 42.4% | [5] 32.8% | [7] 80.1% | [8] 39.8%
active: [6] 0.768%

O=C(Cc1ccc(NC(=O)c2cccc(Cl)c2)cc1)NCc1ccccc1
inactive: [1] 54.2% | [2] 61% | [4] 25.3% | [5] 22.1% | [6] 25.3% | [7] 73.3% | [8] 24.8%
active: [3] -30.1%

C=C(C)[C@@H]1CC[C@]2(C(=O)N3CCN(C)CC3)CC[C@]3(C)[C@H](CC[C@@H]4[C@@]5(C)CC[C@H](OC(=O)c6ccccc6C(=O)O)C(C)(C)[C@@H]5CC[C@]43C)[C@@H]12
inactive: [1] 102% | [2] 111% | [3] 99.3% | [4] 101% | [5] 96.4% | [6] 90.8% | [7] 106% | [8] 106%

COc1ccc(-c2cc(-c3ccccc3)nc(N3CCN(CCNc4ccnc5cc(Cl)ccc45)CC3)n2)cc1
inactive: [2] 72.8%
active: [1] -48% | [3] -72.1% | [4] -75.4% | [5] -84.8% | [6] -73.8% | [7] -81.5% | [8] -26.9%

CCOC(=O)c1c(C)c2c(n1Cc1ccccc1)CSCC2=O
active: [1] 1.4% [100 µM] | [2] -25.9% [100 µM] | [3] -9.11% [100 µM] | [5] -12.8% [100 µM] | [6] -17.5% [100 µM] | [8] -4.25% [100 µM]
inactive: [4] 16.7% [100 µM] | [7] 17% [100 µM]

CC(C)(C)n1cc(-c2ccnc(NCCNS(=O)(=O)c3ccc(O)cc3)c2)c(-c2cccc(O)c2)n1
inactive: [1] 88.4% | [2] 93.6% | [3] 101% | [4] 103% | [5] 81.5% | [6] 82.4% | [7] 122% | [8] 94.7%

S=C(c1ccc2c(c1)OCO2)N1CCN(c2cccc(Cl)c2)CC1
inactive: [1] 11.6% | [2] 52.4% | [6] 13.7% | [8] 12.6%
active: [3] -37.7% | [4] 4.12% | [5] -0.55% | [7] -13.1%

Cn1cc(-c2nn3cc(-c4cccs4)nc3s2)c2cc(F)ccc21
inactive: [1] 45% | [2] 43.1% | [4] 12.4% | [5] 21.4% | [6] 14.2% | [7] 66.8% | [8] 22.2%
active: [3] -43.4%

CC(C)(C)n1cc(-c2ccnc(NCCCNS(=O)(=O)c3ccc(C(F)(F)F)cc3)c2)c(-c2cccc(F)c2)n1
inactive: [1] 64.5% | [2] 84% | [3] 93.7% | [4] 90% | [5] 66.2% | [6] 54.4% | [7] 106% | [8] 65.7%

CCNc1ccc(-c2nc3ccccc3n3cccc23)cc1
inactive: [1] 55.1% | [2] 90.4% | [3] 80.7% | [4] 92.5% | [5] 34.4% | [6] 88.9% | [7] 92.4% | [8] 72.8%

C=C(CNCCO)[C@@H]1CC[C@]2(CO)CC[C@]3(C)[C@H](CC[C@@H]4[C@@]5(C)CCC(N)C(C)(C)[C@@H]5CC[C@]43C)[C@@H]12 (stereo not given in full)
inactive: [2] 65% | [8] 25.2%
active: [1] -47.7% | [3] -44% | [4] 7.71% | [5] -29.9% | [6] 7.75% | [7] -37.2%

COC(=O)/C=C1/SC(=Nc2ccc([N+](=O)[O-])cc2)N(CCc2c[nH]c3ccc(O)cc23)C1=O
inactive: [1] 53.9% | [2] 25.7% | [3] 43.1% | [4] 85.5% | [5] 30.6% | [6] 14.6% | [7] 20.9% | [8] 41.7%

C=CC(=O)Nc1ccc(Oc2nccc(Nc3nnc(-c4ccc(C)cc4)s3)n2)cc1
inactive: [1] 89.2% | [2] 73.4% | [4] 49.5% | [5] 80.6% | [6] 94.9% | [7] 110% | [8] 84%
active: [3] 0.25%

C=C(C)[C@@H]1CCC[C@]2(C(=O)O)CC[C@]3(C)[C@@H](CC[C@@H]4[C@@]5(C)C/C(=C/c6ccncc6)C(=O)C(C)(C)[C@@H]5CC[C@]43C)[C@@H]12
inactive: [1] 47.5% | [2] 46.5% | [3] 19.8% | [4] 17.5% | [5] 19.1% | [7] 23.8% | [8] 19.7%
active: [6] 4.88%

Cc1nc2c(=O)nc3s/c(=C\c4ccco4)c(=O)n3c2nc1C
inactive: [1] 94.3% | [2] 110% | [3] 94.1% | [4] 111% | [5] 96.4% | [6] 101% | [7] 97.2% | [8] 105%

Cc1n[nH]c2ccc(Br)cc2c1=O
inactive: [1] 94.6% | [2] 95.7% | [3] 107% | [4] 113% | [5] 108% | [6] 98.7% | [7] 107% | [8] 95.9%

Fc1ccc2[nH]cc(-c3nc(-c4c[nH]c5ccncc45)cs3)c2c1
inactive: [2] 70%
active: [1] -30.3% | [3] -75.3% | [4] -63.5% | [5] -46.7% | [6] -85.6% | [7] -74.3% | [8] -67.1%

N#C/C(=C\c1ccc([N+](=O)[O-])cc1)n1nnc2cc(F)c(F)cc21
active: [1] -15.2% | [4] -18.5% | [6] -46.4% | [7] -56.2% | [8] 3.75%
inactive: [2] 77.6% | [3] 41.1% | [5] 21.8%

O=C(CN1CCN(c2cc3c(cc2F)c(=O)c(C(=O)O)cn3C2CC2)CC1)N/N=C/c1ccco1
inactive: [1] 86.8% | [2] 95.2% | [3] 102% | [4] 99.6% | [5] 87.1% | [6] 97.1% | [7] 107% | [8] 102%

CO[C@H](C(=O)[C@@H](O)[C@@H](C)O)[C@@H]1Cc2cc3cc(O[C@H]4C[C@@H](O[C@H]5C[C@@H](O)[C@H](O)C(C)O5)[C@H](O)C(C)(O)O4)cc(O)c3c(O)c2C(=O)[C@H]1O[C@H]1C[C@@H](O[C@H]2C[C@@H](O[C@H]3C[C@@H](OC)[C@H](O)C(C)O3)[C@@H](O)C(C)O2)[C@H](O)C(C)O1 (stereo not given in full)
active: [2] 4.37% | [5] 6.89% | [6] 6.03%
inactive: [1] 13.5% | [3] 24.8% | [4] 34% | [7] 39.9% | [8] 14.9%

Cc1ccc2nc(/C(C#N)=C(/CCCO)NC(Cc3ccccc3)C(=O)OCc3ccccc3)[nH]c(=O)c2c1 (stereo not given)
inactive: [1] 93% | [2] 94.2% | [3] 89.5% | [4] 110% | [5] 99.8% | [6] 96.9% | [8] 109%
active: [7] -12.5%

Cn1cc(-c2ccc(-c3cn(C)c4ccc(Cl)cc34)[nH]2)c2cc(Cl)ccc21
inactive: [3] 19.5% | [5] 18.8%
active: [1] -51.1% | [2] -83.7% | [4] -83.1% | [6] -85.5% | [7] -72.2% | [8] -33.5%

Cc1nc2cc(O)c(O)cc2cc1Oc1ccc(NC(=O)Nc2ccc(Cl)c(Cl)c2)cc1
inactive: [1] 62.2% | [2] 82.2% | [3] 54.2% | [4] 49.3% | [5] 76.2% | [6] 44.6% | [7] 93.4% | [8] 74.6%
